SMN2 splice up – SMN2 splice variant enhancement | Potency, µM (titrated, usually from 46.1 µM), for inactives: at the top dose activity change, positive = activation, actives largely listed as activators | hit rate 2.8% among 210,000 | HEK293 SMN2-luciferase splicing reporter, luminescence, 30-36 h; note: % of control where 0% means no effect; nearly all actives have a fitted effect of over 55% in size
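HEK293 cells carry an SMN2 minigene-luciferase reporter in which exon 7 inclusion puts luciferase in frame. Cells were seeded at 2000 cells/well, attached for 10-12 hours, then exposed to compounds for 30-36 hours at 37C before ONE-Glo luminescence.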
ELG1 genotox – genotoxicity induction in ELG1-luciferase HEK293T cells. Potency, µM (titrated, usually from 46 µM), for the others: top-dose activity change, positive = activation, usual class: activators. hit rate 1.3% among 330,000. HEK293T ELG1-luciferase reporter, luminescence, 16 h. AID 504466; note: % of control where 0% means no effect; nearly all actives have a fitted effect of over 60% in size
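Quantitative HTS format in 1536-well plates. HEK293T ELG1-luciferase reporter cells receive test compound and are incubated 16 hr at 37 °C, 5% CO2; ONE-Glo added, 30 min room temperature, then luminescence read.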
Rab9 prom act – activates the Rab9 promoter; Potency, µM (titrated, usually from 9.22 µM), inactives show at the highest dose activation, negative = inhibition, actives largely listed as activators; Huh7 Rab9 promoter-luciferase reporter, luminescence, 24 h; hit rate 2.8% among 320,000; note: % of control where 0% means no effect; nearly all actives have a fitted effect of over 60% in size
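Huh7 reporter line, Rab9 promoter upstream of luciferase. Compound exposure 24 h at 37 °C in reduced-serum medium with 10% FBS. Read-out: luminescence.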
ELG1 DNA repair – ELG1-dependent DNA repair inhibition; HEK293T ELG1-luciferase reporter, luminescence, 16 h; DNA damage induced by 5-fluorouridine; Potency, µM (series often up to 46.1 µM), for inactives: top-dose activity change, negative = inhibition, most hits filed as inhibitors; hit rate 2.3% among 330,000; AID 504467; note: % is set by controls: 0 for no effect and ±100 for the full control effect; nearly all actives have a fitted effect of over 55% in size
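HEK293T cells expressing luciferase-tagged ELG1 (2,000/well) received 5-Fluorouridine plus compound or DMSO for 16 hr at 37 °C. Luciferase was read by ONE-Glo luminescence after 30 min at room temperature.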
NPC1 promoter act – activators of NPC1 promoter; hit rate 2.4% among 320,000; Huh7 NPC1 promoter luciferase reporter, 24 h; Potency, µM (top dose mostly 9.22 µM), inactives show at the highest dose activation, most hits filed as activators; note: % of control where 0% means no effect; nearly all actives have a fitted effect of over 60% in size
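Luminescence from an NPC1 promoter-driven luciferase reporter in stably transfected Huh7 cells was measured after 24 h compound treatment at 37 °C, followed by 10 min ambient incubation with luciferase detection reagent.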
FLuc modulator – counter-screen for miR-21 project: firefly luciferase inhibitors or activators | P08659 | purified FLuc, Km substrates, luminescence inhibition | Potency, µM (titrated, usually from 57.5 µM), for inactives: at the top dose activity change, negative = inhibition, actives largely listed as inhibitors | hit rate 6.9% among 360,000 | AID 588342;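 note: plate controls were vehicle for no effect and reference inhibitor for full effect; nearly all actives have a fitted effect of over 55% in size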
Target sequence (P08659 whole entry, looked up): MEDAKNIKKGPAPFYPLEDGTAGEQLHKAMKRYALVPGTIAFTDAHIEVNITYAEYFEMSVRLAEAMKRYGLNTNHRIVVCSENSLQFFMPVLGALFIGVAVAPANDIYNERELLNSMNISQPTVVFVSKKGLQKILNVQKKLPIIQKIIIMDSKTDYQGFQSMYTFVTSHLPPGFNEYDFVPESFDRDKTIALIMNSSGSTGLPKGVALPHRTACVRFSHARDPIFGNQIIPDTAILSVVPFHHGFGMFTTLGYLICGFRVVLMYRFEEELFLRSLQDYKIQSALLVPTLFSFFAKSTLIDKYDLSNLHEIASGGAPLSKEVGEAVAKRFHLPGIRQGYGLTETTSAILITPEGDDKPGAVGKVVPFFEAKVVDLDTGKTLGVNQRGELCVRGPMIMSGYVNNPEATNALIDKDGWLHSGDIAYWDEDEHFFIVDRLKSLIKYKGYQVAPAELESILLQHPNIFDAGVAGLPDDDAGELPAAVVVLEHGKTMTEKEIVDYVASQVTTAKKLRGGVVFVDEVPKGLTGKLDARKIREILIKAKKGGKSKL
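Biochemical qHTS of compounds, final roughly 60 µM downward over six points, against 10 nM purified firefly luciferase using Km concentrations of substrates (10 uM D-luciferin, 10 uM ATP) in Tris acetate pH 7.5 buffer; luminescence output.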
Active calls of the source: *; ? = inconclusive; . = no result given; [ ] = dose if it differs, or a comment. Sampled rows, rich in hits. Any-hit rate of the full collection: about 9.2%. Calls come from the whole dose curve; as a rule, active = well fitted curve in the direction sought with a large enough effect; inconclusive = small, poorly fitted or top-dose-only effect, or another doubt; inactive = no such curve, though single readings can be large; an effect the other way counts as inactive or inconclusive. Potency is the fitted concentration of half-maximal effect.

SMILES	SMN2 splice up	ELG1 genotox	Rab9 prom act	ELG1 DNA repair	NPC1 promoter act	FLuc modulator
CCOC(=O)c1sc(NC(=O)Nc2ccccc2Cl)cc1C	0.71µM*	?	0.63µM*	?	0.71µM*	0.43µM*
COc1ccc(-n2c(SCC(=O)Nc3nc(C)cs3)nnc2-c2ccoc2C)cc1	-11%	-4%	-2%	23µM*	3%	-22%
Nc1c(C(=O)O)sc2nc3c(cc12)CCCC3	.	2%	11%	14%	11%	?
O=C(C[C@H]1C/C=C\C[C@@H](Cc2ccc(F)cc2)C(=O)O[C@@H](c2ccccc2)CNC1=O)NCCO	.	-5%	.	-26%	.	.
CC(C)NC(=S)N/N=C/c1ccc2c(c1)OCCO2	9%	11%	?	?	28%	6.7µM*
CC1CCN(C(=O)CN2C(=O)c3ccccc3S2(=O)=O)CC1	-5%	?	2.5µM*	?	3.5µM*	-10%
O=C(Nc1ccc(Br)cc1F)C(NS(=O)(=O)c1cccc2nsnc12)c1ccccc1 (stereo not given)	-24%	.	.	.	.	?
Nc1cccc(-c2cn3cccnc3n2)c1	7%	2%	25%	24%	5%	-19%
CCc1ccc(S(=O)(=O)/N=C2/C=C(Sc3ncn[nH]3)C(=O)c3ccccc32)cc1	-78%	-15%	-8%	21µM*	-11%	?
CCOC(=O)CSc1nc2ccc(N)cc2s1	4%	8%	0%	5%	-2%	19µM*
O=C(O)c1ccc(N/N=C/c2ccncc2)cc1	.	17%	?	?	?	8.5µM*
O=C(Nc1ccc(N2CCN(C(=O)c3ccc(Cl)cc3)CC2)cc1)c1cc2ccccc2o1	-22%	-4%	-13%	?	-4%	0%
Cn1c(-n2cccc2)c(-c2c(-c3ccccc3)[nH]c3c2c(=O)n(C)c(=O)n3C)c(=O)n(C)c1=O	.	.	.	.	.	-4%
Cc1ccccc1CN(CC1CCC(C(=O)O)CC1)C(=S)Nc1ccccc1F (stereo not given)	.	2%	13%	?	0%	-9%
C=CCCC(=O)Nc1nc(C)c(-c2csc(Nc3ccc(Cl)cc3Cl)n2)s1	-18%	-5%	-7%	-29%	1%	27µM*
COc1ccc(Cn2c(=O)[nH]c3cc(C(=O)N4CCN(c5ccccc5F)CC4)ccc3c2=O)cc1	.	3%	0%	6%	-10%	2%
CCN(CC)S(=O)(=O)c1ccc2nc(NC(=O)c3ccccc3OC)sc2c1	.	.	.	.	.	0%
Fc1ccc(Nc2nc(-c3ccncc3)nc3ccccc23)cc1	-21%	0%	0%	2.3µM*	0%	-1%
O=C(CSc1nnc(Cc2ccccc2)n1Cc1ccco1)NC12CC3CC(CC(C3)C1)C2	-65%	-13%	-2%	?	0%	1%
COc1ccc(C)cc1Nc1nc(N)c2cc(OC)c(OC)cc2n1	2%	15%	-1%	5%	2%	?
COC(=O)c1ccccc1N/C=C/C(=O)c1ccc(Br)cc1	11µM*	18%	?	?	25%	17µM*
Cc1nn(-c2nnc(NCc3ccccc3)nn2)c(C)c1Br	.	?	?	?	23%	21µM*
Cc1cc(C)c(C#N)c(SCc2nc3ccccc3c(=O)[nH]2)n1	0.79µM*	8.2µM*	?	?	?	2.4µM*
N#CC(C#N)=C1C(=O)N(CCN2CCOCC2)c2ccccc21	.	0%	13%	20%	2%	-6%
COc1cccc(CNc2ccc(N3CCCCC3)cc2)c1OC	-5%	-1%	24%	0%	?	?
SMILES	SMN2 splice up	ELG1 genotox	Rab9 prom act	ELG1 DNA repair	NPC1 promoter act	FLuc modulator
CCC(=O)NCCc1nc2cc(NC(=O)c3ccccc3OC)ccc2n1C	.	?	29%	?	23%	21µM*
CCc1ccc(CNC(=O)c2cc3c(C)nc4ccccc4c3o2)cc1	-96%	?	-19%	15µM*	-5%	2%
CCCCn1c(/C=N/Nc2nc3ccccc3[nH]2)nc2ccccc21	-79%	11%	-31%	-19%	-4%	?
COc1ccc(C(=O)NC2CCCN(Cc3ccc(Cl)cc3)C2)c(OC)c1 (stereo not given)	.	-8%	-3%	?	-7%	2%
CCN1C[C@@H]2[C@@H]3C(=O)N(Cc4ccccc4)C(=O)[C@@H]3[C@](C)(C(=O)OC)N2C1=NC	.	1%	.	15%	.	.
COc1ccc(NC(=O)c2cc(-c3ccccc3)on2)cc1	.	11%	2%	?	1%	?
Cc1ccc(-c2nc3n(n2)Cc2ccccc2-3)cc1	1.3µM*	?	3.2µM*	?	3.5µM*	0.3µM*
COC(=O)c1ccc(NC(=O)Cc2ccccc2)cc1	9%	?	2.5µM*	?	4µM*	15µM*
O=C(OCCN=C1NS(=O)(=O)c2ccccc21)c1ccco1	-40%	0%	2%	5%	1%	-1%
COc1cccc(CNC(=O)CCS(=O)(=O)c2ccc3c(c2)CC(C)N3C(=O)C2CC2)c1 (stereo not given)	.	1%	1%	13%	1%	3%
c1ccc(COc2ccc(OCCCN3CCCC3)cc2)cc1	6.3µM*	?	0.63µM*	?	1µM*	3.4µM*
CN(C)c1cnn(-c2ccccc2)c(=O)c1Cl	21%	16%	13%	?	13%	?
CS(=O)(=O)c1ccc2nc(NC(=O)CS(=O)(=O)Cc3ccccc3)sc2c1	-6%	1%	11%	12%	1%	17µM*
CCC(=O)Nc1sc(C(=O)Nc2ccccc2F)c(C)c1C(=O)OC	.	-1%	0%	4%	0%	7.6µM*
O=c1c2c3nc4ccccc4nc3n(/N=C/c3ccccn3)c2ncn1-c1ccccc1	.	0%	-5%	-2%	-14%	-6%
N/C(Cc1ccc([N+](=O)[O-])cc1)=N\OC(=O)c1ccccc1Br	-1%	2%	-1%	-10%	1%	-15%
COc1cccc(C(=O)O/N=C(\N)c2ccc(C)cc2)c1	.	?	26%	?	3.2µM*	1.9µM*
CCOC(=O)N1CCN(c2ncnc3c2[nH]c2ccc(F)cc23)CC1	-68%	-14%	-11%	12µM*	-7%	-1%
O=C(c1ccco1)N1CCN(c2ncnc3sc4c(c23)CCC4)CC1	-15%	-23%	0%	15µM*	3%	-10%
O=C1N[C@@H](c2ccccc2)COC(=O)[C@H](Cc2ccc(F)cc2)CC/C=C/C[C@H]1CC(=O)N(CCO)Cc1ccccc1	.	-15%	.	?	.	.
